{"source": "PubChem BioAssay (NCATS)", "note": "Results filed as inconclusive are left out. Where a call stands in place of a potency, no number is given. Activity calls are given as the source filed them. Calls follow the shape of the dose curve; as a rule, active = well fitted inhibition curve with a large enough effect; inconclusive = small, poorly fitted or top-dose-only effect; inactive = no such curve, though single readings can be large or run the other way. Potency is read from the fitted curve at half-maximal effect."}
{"experiment": "Primary qHTS for small molecule stabilizers of the endoplasmic reticulum resident proteome: Secreted ER Calcium Modulated Protein (SERCaMP) assay (AID 1508630)", "details": "SH-SY5Y GLuc-SERCaMP (Gaussia luciferase released on ER calcium loss) secretion, thapsigargin, luminescence; series mostly up to 38.4 µM", "outline": "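GLuc-SERCaMP-expressing SH-SY5Y cells, pretreated 16 h with compound, are challenged with thapsigargin to empty ER calcium stores; after 4 h, coelenterazine is added directly to the medium and luminescence is imaged.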"}
{"smiles": "O=C(c1ccc(C=Cc2n[nH]c3ccccc23)cc1)N1CCNCC1", "Potency": "inactive"}
{"smiles": "CNC1[C@H](O)C(O[C@@H]2C(O)C(O[C@H]3O[C@H]([C@@H](C)NC)CC[C@H]3N)[C@@H](N)C[C@H]2N)OC[C@]1(C)O", "note": "(stereo partly specified)", "Potency": "inactive"}
{"smiles": "N#CC(=C1Nc2ccccc2S1)c1ccnc(OCc2ccc(CN3CCOCC3)cc2)n1", "Potency": "1490 nM (active)"}
{"smiles": "CN1CC(=O)N2C(Cc3c([nH]c4ccccc34)[C@H]2c2ccc3c(c2)OCO3)C1=O", "note": "(stereo partly specified)", "Potency": "inactive"}
{"smiles": "Fc1ccc(C(c2ccc(F)cc2)N2CCN(CC=Cc3ccccc3)CC2)cc1", "Potency": "inactive"}
{"smiles": "COc1cc2nc(-c3cc(F)ccc3O)nc(N[C@@H]3CNC[C@@H]3C(C)(C)O)c2cc1OC", "Potency": "inactive"}
{"smiles": "CN1C(=O)C[C@H](C(=O)N[C@@H](Cc2cnc[nH]2)C(=O)N2CCC[C@@H]2C(N)=O)NC1=O", "Potency": "inactive"}
{"smiles": "CC(=O)O[C@]1(C(C)=O)CC[C@H]2[C@@H]3C=C(Cl)C4=CC(=O)[C@@H]5C[C@H]5[C@]4(C)[C@@H]3CC[C@@]21C", "Potency": "inactive"}
{"smiles": "CN[C@H]1[C@@H](O[C@@H]2[C@H](O[C@@H]3[C@@H](O)[C@@H](O)[C@@H](N=C(N)N)[C@@H](O)[C@@H]3N=C(N)N)O[C@H](C)[C@@]2(O)C=O)O[C@@H](CO)[C@@H](O)[C@H]1O", "Potency": "inactive"}
{"smiles": "CC1(C)[C@H]2CC[C@]3(C)[C@@H](C(=O)C=C4[C@@H]5C[C@@](C)(C(=O)O)CC[C@]5(C)CC[C@]43C)[C@@]2(C)CC[C@@H]1O", "Potency": "inactive"}
{"smiles": "C[C@@H]1CC=CC=CC=CC=C[C@@H](O[C@@H]2O[C@H](C)[C@@H](O)[C@H](N)[C@H]2O)C[C@@H]2O[C@](O)(C[C@@H](O)C[C@@H]3O[C@@H]3C=CC(=O)O1)C[C@H](O)[C@@H]2C(=O)O", "Potency": "inactive"}
